Consider 20 compounds from PubChem BioAssay (NCATS).

Test [1] in a line: High Content Imaging Cell-Based qHTS for Inhibitors of the mTORC1 Signaling Pathway in MEF (Tsc2-/-, p53-/-) Cells (AID 2666).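 Also: percent of cells scored positive for phospho-rpS6 Ser235/236 immunostaining by imaging.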 Also: potency is read from the fitted curve at half-maximal effect. A digest of the protocol: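 Inhibition of rpS6 phosphorylation is measured by immunofluorescence imaging in empty-vector Tsc2-/-, p53-/- mouse embryonic fibroblasts after 24 hrs compound exposure at 37 degree Celsius. Results are reported as % positive cells per well.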

Test [2] is described as follows: High Content Imaging Cell-Based qHTS for Inhibitors of the mTORC1 Signaling Pathway in MEF Cells (AID 2667). Also: potency is read from the fitted curve at half-maximal effect. A digest of the protocol: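 Fixed-cell imaging of phospho-S6 (Ser235/236, Alexa-488) after 24 hrs of compound treatment at 37 degree Celsius. Signal was normalized to Hoechst, and thresholds from the highest and lowest wells split cells into % active versus % non-active.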

A short description of test [3]: Cytometry Cell-Based qHTS for Inhibitors of the mTORC1 Signaling Pathway in MEF cells (AID 2668). Also: potency is read from the fitted curve at half-maximal effect. Put shortly: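 MEFs (Tsc2-/-, p53-/- stably expressing WT Tsc2) treated 24 h at 37 degree Celsius, fixed, stained with Alexa-488 anti-phospho-rpS6 Ser235/236 and propidium iodide; Acumen laser scanning. Reported as % positive cells, phospho-S6 normalized to PI.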
The target of test [4] is Ubiquitin carboxyl-terminal hydrolase 2 (Homo sapiens) (UniProt O75604). The test is described as follows: qHTS Validation Assay for Inhibitors of Ubiquitin-specific Protease USP2a Using CHOP2 as the Reporter (AID 463106). Put shortly:
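Inhibition is expressed relative to NEM as the full-inhibition control, with concentration-response curves classed by fit quality, magnitude and activity. Enzyme (USP2 core, 10nM) meets 25nM Ub-CHOP2 after compound preincubation; readings are taken at 60min.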

Test [5] concerns the target DNA polymerase III PolC-type (Bacillus subtilis (strain 168)) (UniProt P13267). The test is described as follows: qHTS Validation Assay for the Inhibitors of DNA Replication in Gram-Positive Bacteria (AID 485295).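 Also: PicoGreen fluorescence of double-stranded DNA made on primed circular M13 template; series mostly up to about 57 µM.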 A digest of the protocol:
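Reconstituted B. subtilis Pol III holoenzyme (PolC, beta clamp, SSB, primase) preincubated with compound, then M13Gori single-stranded circular template with dNTPs/NTPs added; room temperature reaction. Stopped with EDTA/PicoGreen; dsDNA fluorescence read, EDTA as full-inhibition control.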

The target of test [6] is Beta-2 adrenergic receptor (Homo sapiens) (UniProt P07550). Kind of test: qHTS validation assay of beta-arrestin-biased ligands of beta2-adrenergic receptor (AID 485366). Put shortly: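 Screening used a titration range of up to 46 microM in a beta-arrestin recruitment Tango luciferase assay. Cells in 1% FBS medium were treated 18 hr at 37 degrees C, and luminescence was normalized to %Activity.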

Test [7] addresses ATP-dependent 6-phosphofructokinase (Trypanosoma brucei brucei) (UniProt O15648). The test is described as follows: qHTS Validation Assay to Find Inhibitors of T. brucei phosphofructokinase (AID 485368). The following applies: outcome: dose series up to 57.5 µM. Put shortly: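 PFK-generated ADP was measured after 45 min at room temperature using ADP-Glo. The reaction contained 0.5 mM F6P and 0.1 mM ATP.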

A short description of test [8]: Validation screen for small molecules that induce DNA re-replication in MCF 10A normal breast cells (AID 463097). Also: nearly all actives have a fitted effect of over 60% in size. Also: potency is read from the fitted curve at half-maximal effect. Put shortly: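 MCF 10A cells exposed to compound 48 hr at 37 C, 5% CO2, then Hoechst-stained 40 min. Laser-scanning imaging of nuclear DNA content (405 nm ex, 500-530 nm em); re-replication scored as rise in nuclei with elevated fluorescence intensity.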

Test [9] concerns the target Tumor susceptibility gene 101 protein (Homo sapiens) (UniProt Q99816). The test is described as follows: qHTS Validation Assay for Iinhibitors of HIV-1 Budding by Blocking the Interaction of PTAP/TSG101 (AID 485342; calls by dose curve). Put shortly:
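Tsg101 binding domain (10 uM) with FITC-labeled PTAP peptide (50 nM) in HEPES pH 7.5 buffer, 20 min at r.t. with compounds. Binding measured by fluorescence polarization.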

The nature of test [10]: qHTS Validation Assay to Find Inhibitors of Chronic Active B-Cell Receptor Signaling (AID 485345; active = well fitted curve in the direction sought with a large enough effect in the main read-out, with a control signal flat, not every such curve was filed as active). Put shortly: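 TMD8 ABC-DLBCL cells with dox-inducible green luciferase–IκBα fusion and red native luciferase; compounds 46 uM–3 nM, 4 h at 37C with doxycycline in 0.5% FBS IMDM. Green/red ratio normalized to basal and 10 uM MG-132.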

Inconclusive results are not listed. Calls of active or inactive are those of the source. Unless noted, calls follow the shape of the dose curve; as a rule, active = well fitted curve in the direction sought with a large enough effect; inconclusive = small, poorly fitted or top-dose-only effect, or another doubt; inactive = no such curve, though single readings can be large; an effect the other way counts as inactive or inconclusive.

ATP-dependent 6-phosphofructokinase (Trypanosoma brucei brucei), sequence (O15648 whole entry, looked up): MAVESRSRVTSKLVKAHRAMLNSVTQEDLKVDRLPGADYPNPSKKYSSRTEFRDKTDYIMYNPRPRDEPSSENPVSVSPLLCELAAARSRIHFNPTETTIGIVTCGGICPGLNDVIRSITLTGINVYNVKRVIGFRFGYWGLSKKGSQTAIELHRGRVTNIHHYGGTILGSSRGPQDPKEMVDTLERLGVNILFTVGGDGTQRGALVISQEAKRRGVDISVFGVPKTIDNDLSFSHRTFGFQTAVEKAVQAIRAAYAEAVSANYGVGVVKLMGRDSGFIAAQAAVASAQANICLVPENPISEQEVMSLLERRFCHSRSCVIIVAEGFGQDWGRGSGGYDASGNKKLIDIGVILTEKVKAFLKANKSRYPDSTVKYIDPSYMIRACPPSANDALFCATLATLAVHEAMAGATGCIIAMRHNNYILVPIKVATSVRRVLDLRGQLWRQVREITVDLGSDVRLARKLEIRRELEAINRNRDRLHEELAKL
Beta-2 adrenergic receptor (Homo sapiens), sequence (P07550 whole entry, looked up): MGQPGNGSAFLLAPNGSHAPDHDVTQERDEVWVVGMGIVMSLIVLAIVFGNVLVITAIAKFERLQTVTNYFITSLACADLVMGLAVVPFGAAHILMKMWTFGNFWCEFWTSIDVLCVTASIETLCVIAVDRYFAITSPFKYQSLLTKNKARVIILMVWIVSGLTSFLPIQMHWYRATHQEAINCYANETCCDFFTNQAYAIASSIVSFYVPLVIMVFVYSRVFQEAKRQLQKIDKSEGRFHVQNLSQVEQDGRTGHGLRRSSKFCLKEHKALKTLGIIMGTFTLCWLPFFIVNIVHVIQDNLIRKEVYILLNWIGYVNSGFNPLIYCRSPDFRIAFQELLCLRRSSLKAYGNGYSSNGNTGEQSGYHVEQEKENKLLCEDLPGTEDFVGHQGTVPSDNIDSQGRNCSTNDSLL
DNA polymerase III PolC-type (Bacillus subtilis (strain 168)), sequence (P13267 whole entry, looked up): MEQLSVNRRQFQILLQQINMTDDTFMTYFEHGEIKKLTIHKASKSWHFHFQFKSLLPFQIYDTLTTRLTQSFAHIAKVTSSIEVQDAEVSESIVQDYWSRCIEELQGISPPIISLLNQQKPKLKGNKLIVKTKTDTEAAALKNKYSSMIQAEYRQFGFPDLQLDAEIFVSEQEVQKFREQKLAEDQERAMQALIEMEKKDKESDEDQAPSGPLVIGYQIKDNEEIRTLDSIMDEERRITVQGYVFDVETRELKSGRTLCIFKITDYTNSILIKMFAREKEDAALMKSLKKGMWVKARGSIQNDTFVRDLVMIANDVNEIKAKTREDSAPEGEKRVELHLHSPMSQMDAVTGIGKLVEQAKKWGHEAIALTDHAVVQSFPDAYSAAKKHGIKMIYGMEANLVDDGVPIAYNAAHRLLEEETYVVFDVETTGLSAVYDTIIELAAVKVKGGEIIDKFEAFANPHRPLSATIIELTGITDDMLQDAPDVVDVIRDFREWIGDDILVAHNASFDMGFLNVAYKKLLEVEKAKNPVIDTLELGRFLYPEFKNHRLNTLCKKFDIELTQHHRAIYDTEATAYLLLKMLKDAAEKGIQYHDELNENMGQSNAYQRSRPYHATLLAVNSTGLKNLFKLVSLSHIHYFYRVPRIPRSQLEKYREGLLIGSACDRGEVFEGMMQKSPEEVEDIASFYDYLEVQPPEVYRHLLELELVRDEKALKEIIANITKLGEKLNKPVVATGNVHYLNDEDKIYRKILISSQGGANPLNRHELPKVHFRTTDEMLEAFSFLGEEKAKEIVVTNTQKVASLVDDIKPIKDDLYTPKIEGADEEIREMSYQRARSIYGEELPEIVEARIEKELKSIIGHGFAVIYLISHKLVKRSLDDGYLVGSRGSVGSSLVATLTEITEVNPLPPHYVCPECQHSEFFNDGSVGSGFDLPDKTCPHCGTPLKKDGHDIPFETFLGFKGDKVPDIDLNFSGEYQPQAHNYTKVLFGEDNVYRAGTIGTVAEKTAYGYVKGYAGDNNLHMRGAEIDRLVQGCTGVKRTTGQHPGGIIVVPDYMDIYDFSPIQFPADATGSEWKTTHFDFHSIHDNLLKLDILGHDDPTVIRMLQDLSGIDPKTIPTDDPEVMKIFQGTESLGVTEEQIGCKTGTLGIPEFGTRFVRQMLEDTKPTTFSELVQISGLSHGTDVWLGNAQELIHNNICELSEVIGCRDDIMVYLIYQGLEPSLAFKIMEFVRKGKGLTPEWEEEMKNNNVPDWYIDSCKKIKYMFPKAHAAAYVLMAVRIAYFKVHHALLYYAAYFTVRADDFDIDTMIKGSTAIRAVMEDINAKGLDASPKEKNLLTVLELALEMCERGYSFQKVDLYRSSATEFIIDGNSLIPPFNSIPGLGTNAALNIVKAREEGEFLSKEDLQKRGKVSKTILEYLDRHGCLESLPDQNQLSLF
Ubiquitin carboxyl-terminal hydrolase 2 (Homo sapiens), sequence (O75604 whole entry, looked up): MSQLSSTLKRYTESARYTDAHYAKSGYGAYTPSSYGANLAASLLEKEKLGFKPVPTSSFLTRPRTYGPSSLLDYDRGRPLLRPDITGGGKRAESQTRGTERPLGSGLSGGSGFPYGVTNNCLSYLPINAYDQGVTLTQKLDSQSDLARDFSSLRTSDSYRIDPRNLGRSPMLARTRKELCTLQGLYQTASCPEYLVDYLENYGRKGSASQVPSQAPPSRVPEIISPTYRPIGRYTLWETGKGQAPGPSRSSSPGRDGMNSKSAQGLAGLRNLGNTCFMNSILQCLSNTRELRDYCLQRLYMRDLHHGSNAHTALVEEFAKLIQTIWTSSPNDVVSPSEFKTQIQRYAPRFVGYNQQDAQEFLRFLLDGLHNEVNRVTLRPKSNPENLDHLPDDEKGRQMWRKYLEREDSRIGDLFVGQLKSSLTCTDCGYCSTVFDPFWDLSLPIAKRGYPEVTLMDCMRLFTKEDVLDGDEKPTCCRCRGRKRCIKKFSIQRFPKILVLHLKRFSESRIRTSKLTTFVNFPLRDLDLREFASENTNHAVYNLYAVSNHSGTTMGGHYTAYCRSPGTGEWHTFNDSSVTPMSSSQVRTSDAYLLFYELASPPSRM
Tumor susceptibility gene 101 protein (Homo sapiens), sequence (Q99816 whole entry, looked up, the tested form may be a part): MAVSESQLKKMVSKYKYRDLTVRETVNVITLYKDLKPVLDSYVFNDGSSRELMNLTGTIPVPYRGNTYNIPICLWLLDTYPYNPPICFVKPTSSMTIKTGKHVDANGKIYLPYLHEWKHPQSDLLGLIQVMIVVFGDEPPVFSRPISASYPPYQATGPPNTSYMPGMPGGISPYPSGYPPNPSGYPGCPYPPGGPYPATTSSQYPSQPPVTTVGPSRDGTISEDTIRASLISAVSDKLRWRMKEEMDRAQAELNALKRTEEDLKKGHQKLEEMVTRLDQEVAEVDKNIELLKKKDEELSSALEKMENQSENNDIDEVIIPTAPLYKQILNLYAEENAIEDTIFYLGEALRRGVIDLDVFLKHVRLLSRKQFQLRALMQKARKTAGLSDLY

Consider `NC(N)=NC(=O)Cc1c(Cl)cccc1Cl`, for which the Potency entry in [1], in test [2], in test [3] and in test [5] was “inactive” throughout. Further, the outcome in [4], in test [6] and in [7] was inactive.

Take `CSc1ccc(C(=O)c2[nH]c(=O)[nH]c2C)cc1`: the Potency result in [2], in test [3], in test [8], in [5] and in test [10] was “inactive” throughout. Further, the compound was classed as inactive in test [4], in [9] and in test [6].

On to `CC(C)(C)c1ccc(C(=O)CCCN2CCC(OC(c3ccccc3)c3ccccc3)CC2)cc1`, for which the figures for the Potency in test [1] and in test [2] were 20.7 µM (active) and 4.65 µM (active), respectively. Further, the compound was called inactive in [4], in [9], in test [6] and in test [7]. The Potency result in [5] and in test [10] was “inactive” throughout.

In the case of `CN(C)[C@@H]1C(=O)C(C(N)=O)=C(O)[C@@]2(O)C(=O)C3=C(O)c4c(O)ccc(Cl)c4[C@@H](O)[C@H]3C[C@@H]12`, the Potency entry in test [1], in test [2], in test [3], in test [5] and in test [10] was “inactive” throughout. The compound was called inactive in test [4] and in test [6].

Regarding `CCCC(C(=O)OCCN(CC)CC)(c1ccccc1)c1ccccc1`, the Potency entry in test [1], in test [2], in [8] and in test [5] was “inactive” throughout. In addition, the compound was called inactive in [4] and in [6].

Turning to `C[C@]12CCC(=O)C=C1CC[C@@H]1[C@@H]2C(=O)C[C@@]2(C)[C@H]1CC[C@]2(O)C(=O)CO`, the Potency result in test [2], in test [3], in [8] and in test [5] was “inactive” in each case. Further, the call in [4], in [6] and in test [7] was inactive.

`COCC(=O)O[C@]1(CCN(C)CCCc2nc3ccccc3[nH]2)CCc2cc(F)ccc2[C@@H]1C(C)C`: the Potency in test [2] is 10.4 µM (active). Also, the call in test [4], in [9], in test [6] and in test [7] was inactive. Moreover, the Potency entry in test [5] was “inactive”.

For the compound `C[C@]12CCC(=O)C=C1CC[C@@H]1[C@@H]2CC[C@@]2(C)[C@H]1CC[C@]2(O)C(=O)CO`, the Potency result in test [2], in test [3], in [8] and in test [5] was “inactive” each time. Further, the outcome in test [4], in test [9], in test [6] and in test [7] was inactive.

With `N[C@@H](COP(=O)(O)O)C(=O)O`, the Potency entry in [2], in test [3], in [8], in [5] and in [10] was “inactive” throughout. For the same compound, the compound was classed as inactive in test [4], in test [9], in [6] and in test [7].

With `Cc1ccc(/C(=C\CN2CCCC2)c2ccccn2)cc1`, the Potency result in test [2], in [3], in test [5] and in test [10] was “inactive” each time. For the same compound, the compound was classed as inactive in [4], in test [9], in [6] and in [7].

In the case of `COc1cc2c(cc1OC)-c1cc(=Nc3c(C)cc(C)cc3C)n(C)c(=O)n1CC2`, the Potency entry in test [2], in [3] and in [5] was “inactive” in each case. The call in [4], in test [9], in test [6] and in [7] was inactive.

For `c1cc(CN2CCCCC2)cc(OCCCNc2nc3ccccc3s2)c1`, the Potency in [3] was 16.5 µM (active). The call in [4], in [9] and in [6] was inactive. Besides, the Potency entry in test [5] was “inactive”.

For `CCOC(=O)C1=C(C)NC(C)=C(C(=O)OC)C1c1cccc(Cl)c1Cl` (configuration not stated), the Potency result in test [2] and in test [5] was “inactive” each time. The Potency in test [8] was 11.2 µM (active). For the same compound, the call in [6] and in test [7] was inactive.

`O=C1NCN(c2ccccc2)C12CCN(CCCC(c1ccc(F)cc1)c1ccc(F)cc1)CC2`: the call in [4], in test [6] and in [7] was inactive. In [5], the Potency result was “inactive”.

For the compound `CC1=NS(=O)(=O)c2cc(Cl)ccc2N1`, the Potency result in [2], in test [3], in [8], in [5] and in [10] was “inactive” throughout. For the same compound, the compound was called inactive in test [4], in test [9], in test [6] and in test [7].

With `CC(C)NNC(=O)c1ccncc1`, the Potency result in test [2], in test [3], in test [8], in [5] and in [10] was “inactive” each time. Further, the outcome in test [4] and in test [6] was inactive.

Turning to `CCN(Cc1ccncc1)C(=O)C(CO)c1ccccc1` (configuration not stated), the Potency result in [2], in test [3], in test [8], in test [5] and in test [10] was “inactive” throughout. Further, the outcome in [4], in test [6] and in test [7] was inactive.

On to `CN(C)CC/C=C1\c2ccccc2COc2ccccc21`, for which the Potency result in test [2], in test [3], in test [8], in test [5] and in [10] was “inactive” each time. Besides, the outcome in [4] and in [6] was inactive.

`C[C@H](CS)C(=O)N1CCC[C@H]1C(=O)O`: the Potency entry in [2], in test [3], in test [8], in [5] and in test [10] was “inactive” throughout. The call in [9], in test [6] and in test [7] was inactive.

As for `CN(C(=O)CCCOc1ccc2[nH]c(=O)ccc2c1)C1CCCCC1`, the Potency result in test [2], in test [3], in [8] and in test [5] was “inactive” throughout. The result in test [4], in test [9], in test [6] and in [7] was inactive.
